Hits are enriched below; roughly 12% of the tested compounds scored in any of these assays.
G9a block: G9a (human) methyltransferase inhibition | hit rate 8.8% among 350,000 | Potency, µM (top dose mostly 102 µM), hits mostly inhibitors | G9a H3K9 monomethylation, AlphaScreen, 2 h; further: nearly all actives have a fitted effect of over 75% in size
Target sequence (Q96KQ7 913-1193 limits assumed): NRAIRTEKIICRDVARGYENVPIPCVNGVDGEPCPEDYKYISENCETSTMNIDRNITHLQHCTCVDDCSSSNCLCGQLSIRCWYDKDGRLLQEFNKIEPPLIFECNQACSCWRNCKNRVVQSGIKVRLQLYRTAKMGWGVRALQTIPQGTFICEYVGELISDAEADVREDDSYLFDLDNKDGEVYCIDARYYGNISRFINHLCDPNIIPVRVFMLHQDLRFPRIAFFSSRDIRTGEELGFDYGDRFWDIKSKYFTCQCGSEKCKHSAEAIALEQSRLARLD
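G9a (20 nM) was preincubated 15 min with compound, then reacted 2 h at room temperature with 500 nM biotin-H3K9 peptide and 20 µM SAM. Monomethyl-H3K9 detected by AlphaScreen using anti-H3K9me1 antibody.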
HP1b binding inh: blocks HP1-beta chromodomain binding to methylated histone tails; P83916; AlphaScreen HP1-beta / biotin-H3K9me3 peptide binding; Potency, µM (doses to about 114 µM), most hits filed as inhibitors; hit rate 0.56% among 390,000; further: nearly all actives have a fitted effect of over 70% in size
Target sequence (P83916 whole entry, looked up): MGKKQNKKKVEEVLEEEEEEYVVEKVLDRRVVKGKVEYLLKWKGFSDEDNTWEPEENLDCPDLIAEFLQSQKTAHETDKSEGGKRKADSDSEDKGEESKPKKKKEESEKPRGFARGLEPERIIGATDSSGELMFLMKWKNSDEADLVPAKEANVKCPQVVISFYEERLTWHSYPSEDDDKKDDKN
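HP1-beta protein (50 nM final) preincubated 30 min at room temperature with biotinylated H3(1-18)K9me3 peptide (50 nM) in PBS pH 7.4, 0.01% Tween-20, then compound added for 30 min. AlphaScreen streptavidin donor/nickel chelate acceptor beads (10 ug/mL final), 30 min dark, luminescence read.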
L3MBTL1 block: L3MBTL1 (human) inhibition; Q9Y468; AlphaScreen L3MBTL1–H3K9me1 peptide binding; Potency, µM (doses to about 57.1 µM), most hits filed as inhibitors; hit rate 0.66% among 230,000; further: nearly all actives have a fitted effect of over 60% in size
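Displacement of a biotinylated histone H3(1-15) peptide monomethylated at Lys9 (75 nM) from L3MBTL1 (50 nM) was measured by AlphaScreen after a 30 min room-temperature compound incubation; cefsulodin titration served as intraplate control.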
BAZ2B block: inhibitors of human BAZ2B bromodomain. hit rate 4.4% among 360,000. Q9UIF8. AlphaScreen BAZ2B-H3K14Ac peptide displacement. Potency, µM (titrated, usually from 114 µM), actives largely listed as inhibitors; further: nearly all actives have a fitted effect of over 60% in size
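Inhibition is scored as reduced AlphaScreen emission. The BAZ2B/b-H3(5-23)K14Ac complex (50 nM each) in PBS pH 7.4, 0.01% Tween-20 meets compound (up to 110 uM) for 30 min at RT before bead addition.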
JMJD2A Tudor: inhibitors of human JMJD2A Tudor domain; AlphaScreen JMJD2A-Tudor / H3K4me3 peptide binding; Potency, µM (doses to about 114 µM), usual class: inhibitors; hit rate 4.4% among 390,000; further: nearly all actives have a fitted effect of over 50% in size
Sfp inh: Sfp phosphopantetheinyl transferase inhibition; Q9F4F7; Biochemical Sfp PPTase activity, qHTS; Potency, µM, actives largely listed as inhibitors; hit rate 3.5% among 310,000; AID 1490;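 further: the enzyme is Sfp with the accession as filed and its product quenches rhodamine fluorescence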
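Reaction rates are the 30-min fluorescence difference (ex 525, em 598 nm) in wells containing 15 nM Sfp, 5 uM rhodamine-CoA and 12.5 uM BHQ-2-YbbR at pH 7.6 with 10 mM MgCl2.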
Numbers stand for hits; - = inactive; ? = inconclusive; . = no result shown; [ ] = remark or other dose. The call rests on the fitted dose curve; in most records, active means well fitted curve in the direction sought with a large enough effect; inconclusive means small, poorly fitted or top-dose-only effect, or another doubt; inactive means no such curve, though single readings can be large; an effect the other way counts as inactive or inconclusive.

SMILES | G9a block | HP1b binding inh | L3MBTL1 block | BAZ2B block | JMJD2A Tudor | Sfp inh
CC[C@H](C)[C@@H](CN[C@H](C)CNC)NCCC(c1ccccc1)c1ccccc1 | 45µM | - | - | - | - | -
O=C(Nc1cccc(F)c1)C1CCCN1C(=O)OCc1ccccc1 (stereo not given) | - | - | . | - | - | -
Cc1cc(/C([O-])=C(/C(=S)Nc2ccccc2)[n+]2ccccc2)c(C)n1-c1ccccc1 | 50µM | ? | . | ? | . | -
Cc1cccc(Cc2cnc(NC(=O)CN3C(=O)/C(=C/c4ccccc4)SC3=S)s2)c1 | 39.8µM | ? | . | ? | - | -
CN1CCN(c2oc(COc3ccc(-c4ccccc4)cc3)nc2C#N)CC1 | 13µM | 14µM | -[11.4 µM] | 11µM | 28µM | 32µM
COc1ccc(C2C(C(=O)c3ccco3)=C(O)C(=O)N2c2nnc(C)s2)cc1 (stereo not given) | . | - | - | 50µM | - | 10µM
CCOC(=O)C1CCCN(S(=O)(=O)c2ccc(N3CCCCS3(=O)=O)cc2)C1 (stereo not given) | -[12.7 µM] | - | . | - | - | .
CCOC(=O)c1cc(C#N)c(SCC(N)=O)[nH]c1=O | 13µM | - | - | - | - | 20µM
CC1C=CCC2C(=O)N(c3cccc(C(=O)NCc4ccccc4)c3)C(=O)C12 (stereo not given) | 28µM | - | . | - | - | -
O=C(CSc1nc2ccccc2c(=O)[nH]1)N1CCN(S(=O)(=O)c2ccccc2)CC1 | -[12.7 µM] | - | - | - | - | -
CC(C)(C)c1ccc(-c2nc(C#N)c(NCCCn3ccnc3)o2)cc1 | . | ? | - | 35µM | ? | -
CN(C)CC/C=C1/c2cc(F)ccc2CSc2ccc(F)cc21 | - | - | - | - | - | -
Cc1ccc(C(=O)N2CCN(Cc3cc(=O)n4nc(-c5ccccc5)sc4n3)CC2)cc1 | - | - | . | - | - | .
O=C(CNC(=S)N(CCCN1CCOCC1)Cc1cccs1)N1CCCC1 | - | - | - | - | - | -
CCOc1ccc(/C=N/Nc2ccccn2)cc1OC | - | - | - | . | ? | 56.2µM
CCN1CCN(CCOc2cccc(Oc3ccccc3)c2)CC1 | 22µM | ? | - | 20µM | 4.5µM | -
Cc1noc(C)c1CSc1ccc2ccccc2n1 | - | - | - | - | - | 79µM
N#Cc1ccccc1NC(=O)C1CC(=O)N(c2ccc3c4c(cccc24)CC3)C1 (stereo not given) | - | - | ? | - | - | -
N#CCCN(C(=O)COC(=O)c1ccc2c(=O)n3c(nc2c1)CCC3)c1ccccc1 | - | - | . | - | 14.1µM | -
O=C(Nc1cccc(N2C(=O)C3CCCCC3C2=O)c1)c1ccccc1 (stereo not given) | - | - | . | - | - | -
ClCc1csc(N/N=C/c2cccs2)n1 | ? | . | - | - | . | 45µM
S=c1[nH]nc(COc2ccccc2)n1C1CCCCC1 | 2.5µM | - | -[11.4 µM] | - | 50µM | -
O=C(O)CN1C(=O)SC(Nc2ccccc2C(=O)O)C1=O (stereo not given) | 39.8µM | - | . | ? | ? | ?
CC(C)(CO)NC(=O)C(Cc1ccccc1)N1C(=O)c2ccccc2C1=O (stereo not given) | - | - | . | - | - | -
CCOc1cccc(OCCCNCCCOC)c1 | ? | ? | - | 40µM | 2.8µM | -
SMILES | G9a block | HP1b binding inh | L3MBTL1 block | BAZ2B block | JMJD2A Tudor | Sfp inh
O=C(CSc1nc(SCC(=O)NCc2ccccc2)n(-c2ccccc2)n1)NCc1ccccc1 | 25µM | - | . | - | - | -
Cc1ccc(-c2nn3c(C)nnc3s2)cc1NC(=O)c1ccc(-c2ccc(Cl)cc2Cl)o1 | - | - | - | ? | 63.1µM | 12.6µM
CC(=O)c1cccc(NC(=O)c2ccc(Br)o2)c1 | ? | - | - | - | - | -
CC(=O)Nc1ccc(NC(=O)C2(c3cccs3)CCOCC2)cc1 | - | - | . | - | 44.7µM | .
CCOC(=O)C1(CCCc2ccccc2)CCN(Cc2cnn(C)c2)CC1 | - | - | - | - | - | -
COC(=O)c1ccccc1S(=O)(=O)N1CCC(C(=O)N(C)CCOc2ccccc2)CC1 | ? | - | - | - | - | .
Nc1c(C(=O)Nc2ccccc2F)sc2nc(-c3cccnc3)ccc12 | . | - | . | - | - | ?
Cc1ccc(SC(C)C(=O)Nc2ncn[nH]2)cc1 (stereo not given) | ? | - | - | 56.2µM | - | -
Cc1cccc(OCCN2CCOCC2)c1C | ? | - | . | - | - | -
O=S1(=O)c2ccccc2Nc2ccccc21 | -[0.501 µM] | - | . | - | - | -
O=S1(=O)C[C@@H](N2CCOCC2)[C@H](N2CCOCC2)C1 | - | - | - | - | - | 71µM
FC(F)(F)Oc1ccc(NC(=S)NCCCN2CCOCC2)cc1 | 50µM | - | - | - | - | 56µM
COC(=O)CN1C(=O)CSc2ccc(S(=O)(=O)Nc3c(C)cc(C)cc3C)cc21 | - | - | . | - | - | .
CSc1nc2nc3c(cc2c(=O)n1-c1ccccc1C)CCCC3 | 7.1µM | - | - | - | - | -
CCOc1cccc(CN2CCC(n3nccc3NC(=O)CCCc3ccccc3)CC2)c1 | . | - | . | - | ? | -
O=C(/C=C\c1ccc(O)c(O)c1)O[C@@H]1C[C@](O)(C(=O)O)C[C@@H](O)[C@@H]1O | 0.35µM | . | . | . | . | ?
O=C(Nc1ccc(S(=O)(=O)Nc2cnc3ccccc3n2)cc1)c1cc(F)c(F)cc1Cl | - | - | . | - | 79.4µM | -
Cc1cc([N+](=O)[O-])cc([N+](=O)[O-])c1NCC(C)C | 16µM | 40µM | ? | 13µM | 45µM | -
O=C(C1CCCN(S(=O)(=O)c2ccc(F)cc2)C1)N1CCOCC1 (stereo not given) | . | - | . | . | - | .
CC(=O)Nc1c2c(nn1-c1ccc(F)cc1)CSC2 | - | - | . | - | - | -
CCOC(=O)c1ccccc1NC(=O)NC(C)c1c(-n2cccc2)sc(C)c1C (stereo not given) | - | - | . | - | - | .
Cc1cc(OCC(O)CN2CCN(C)CC2)ccc1C(C)C (stereo not given) | 89µM | - | - | - | - | -
CCOc1ccc(N2C(=O)CC(N3CCN(c4ccc([N+](=O)[O-])cc4)CC3)C2=O)cc1 (stereo not given) | 7.9µM | - | - | - | - | -
CCOC(=O)c1cccc(NC(=O)c2nn(-c3ccc(OC)cc3)c(=O)c3c2c2ccccc2n3C)c1 | - | - | . | . | - | .
Oc1ccccc1C1=Nc2nc3ccccc3n2C(c2ccccc2)C1 (stereo not given) | 13µM | - | - | ? | ? | -
CCc1cccc2c1NC(=O)[C@]21[C@@H]2C(=O)N(Cc3ccccc3)C(=O)[C@@H]2[C@@H]2CCCN21 | 44.7µM | - | - | - | - | -
CC(Sc1cccc[n+]1[O-])C(=O)Nc1ccc(Oc2ccccc2)cc1 (stereo not given) | 40µM | - | -[11.4 µM] | - | - | -
CC(NCc1cccs1)C(=O)NC1CCCCC1 (stereo not given) | ? | ? | - | 40µM | 20µM | ?

Assay outcomes: PubChem, National Center for Advancing Translational Sciences (NCATS)
